Source: the supplement of paper PMC10849652
About 8,800 targets were measured; listed, in parts, are those with a hit and a random draw of the rest. About 0.5% of all pairs of compound and target were hits.

Key:
Experiment in all cases: log2 fold change, soluble protein after heating vs DMSO (PISA); higher = thermal stabilisation; K562 lysate, 10 uM; active = over 0.2 and 3.5 SD of the protein, either way, in both replicates (recomputed)
erlotinib = compound: C#Cc1cccc(Nc2ncnc3cc(OCCOC)c(OCCOC)cc23)c1 [erlotinib]
Outline: (§1)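 Soluble protein was defined as the supernatant remaining after 21,000xg for 90 min, following pooling of heated aliquots and adjustment to 0.5% NP-40 at 4°C. Before that, crude K562 extract at 1 mg/mL protein in PBS pH 7.4 with 1 mM MgCl2 was treated with 10 μM compound for 30 min and heated for 3 min across 48°C-58°C. Quantification used TMTpro 16plex LC-MS/MS with channel sums equalised, and values are log-two fold changes in thermal stability relative to solvent controls from duplicates.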

[1] = compound: C/C(=N\NC(=O)C1=CC(=CC=C1)S(=O)(=O)N2CCOCC2)/C3=C(C=CC(=C3)Cl)O
Outline: as §1

[2] = compound: C1=CC(=CC=C1C2=NC3=C(N2)C=C(C=C3)C(=O)N)OC4=CC=C(C=C4)Cl
Outline: as §1

[3] = compound: C1=CC2=C(C=CC(=C2)/C=C\3/C(=O)NC(=NCC4=CC=CS4)S3)N=C1
Outline: as §1

[4] = compound: C1=CC2=NC=CN=C2C=C1/C=C/3\C(=O)NC(=O)S3
Outline: as §1

[5] = compound: C1=CC=C(C=C1)C2=NC(=C(N2)C3=CC=NC=C3)C4=CC(=C(C=C4)Cl)O
Outline: as §1

[6] = compound: C1=CC=C2C(=C1)C3=NNC4=CC=CC(=C43)C2=O
Outline: as §1

[7] = compound: C1CCN(C1)C(=O)NC2=CC=CC(=C2)NC3=NC=C(C(=N3)NCCC4=CN=CN4)Br
Outline: as §1

[8] = compound: C1CN(CCC1(CC2=CC=C(C=C2)Cl)N)C3=NC=NC4=C3C=CN4
Outline: as §1

IRAK-1-4 Inhibitor I = compound: C1COCCN1CCN2C3=CC=CC=C3N=C2NC(=O)C4=CC(=CC=C4)[N+](=O)[O-] [IRAK-1-4 Inhibitor I]
Outline: as §1

ibrutinib = compound: C=CC(=O)N1CCC[C@@H](n2nc(-c3ccc(Oc4ccccc4)cc3)c3c(N)ncnc32)C1 [ibrutinib]
Outline: as §1

[9] = compound: CC(=O)c1cnc2ccc(-c3cc(Cl)c(O)c(Cl)c3)nc2c1N[C@H]1CC[C@H](CN(C)C)CC1
Outline: as §1

ralimetinib = compound: CC(C)(C)Cn1c(N)nc2ccc(-c3[nH]c(C(C)(C)C)nc3-c3ccc(F)cc3)nc21 [ralimetinib]
Outline: as §1

[10] = compound: CC(C)(O)CC(=O)NCCn1ccc2ncnc(Nc3ccc(Oc4cccc(C(F)(F)F)c4)c(Cl)c3)c21
Outline: as §1

[11] = compound: CC(C)C1=C2N=C(C=C(N2N=C1)NCC3=CC=CC=C3)NCCCCCCN
Outline: as §1

[12] = compound: CC1=C(C(CC(=O)N1)C2=CC=C(C=C2)C(F)(F)F)C(=O)NC3=C(C=C4C(=C3)C=NN4)F
Outline: as §1

[13] = compound: CC1=C(C2=C(C=C1)C(=O)C3=CC=CC=C3N2CCCN)C
Outline: as §1

[14] = compound: CC1=C(C=C(C=C1)NC(=O)C2=CC(=CC=C2)C(C)(C)C#N)NC3=CC4=C(C=C3)N=CN(C4=O)C
Outline: as §1

[15] = compound: CC1=C(C=C(C=C1)NC(=O)C2=CC(=CC=C2)N(C)C)NC(=O)C3=CC=C(C=C3)O
Outline: as §1

[16] = compound: CC1=CC=C(C=C1)SC2=C3C=C(SC3=CN=C2)C(=O)N
Outline: as §1

Measured: log2 fold change

TOX4 (UniProt O94842)
inactive: erlotinib -0.016 | [1] -0.025 | [2] 0.049 | [3] 0.037 | [4] -0.052 | [5] 0.04 | [6] -0.003 | [7] -0.014 | [8] 0.053 | IRAK-1-4 Inhibitor I -0.025 | ibrutinib -0.009 | [9] 0.054 | ralimetinib 0.009 | [10] -0.034 | [11] -0.008 | [12] 0.024 | [13] -0.002 | [14] 0.033 | [15] 0.023 | [16] 0.006

TRIP13 (UniProt Q15645)
UniProt Q15645, sequence (Q15645 whole entry, looked up): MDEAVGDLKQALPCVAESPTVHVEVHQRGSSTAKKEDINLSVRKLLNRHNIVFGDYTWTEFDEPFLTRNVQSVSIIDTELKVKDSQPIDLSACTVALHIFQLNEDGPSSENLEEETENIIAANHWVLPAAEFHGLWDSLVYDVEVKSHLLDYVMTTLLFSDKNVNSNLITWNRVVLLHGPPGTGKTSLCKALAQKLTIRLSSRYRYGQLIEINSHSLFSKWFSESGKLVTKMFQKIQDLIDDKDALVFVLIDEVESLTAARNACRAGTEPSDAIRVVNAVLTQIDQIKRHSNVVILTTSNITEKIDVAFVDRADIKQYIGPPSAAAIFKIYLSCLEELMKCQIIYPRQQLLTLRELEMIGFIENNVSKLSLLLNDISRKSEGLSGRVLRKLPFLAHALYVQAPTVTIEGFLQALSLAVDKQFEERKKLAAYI
inactive: erlotinib 0.034 | [1] -0.117 | [2] 0.007 | [3] 0.04 | [4] -0.034 | [5] 0.009 | [6] -0.038 | [7] 0 | [8] -0.002 | IRAK-1-4 Inhibitor I 0.005 | ibrutinib -0.025 | [9] -0.013 | ralimetinib 0.039 | [10] 0.023 | [11] -0.022 | [12] -0.004 | [13] 0.006 | [14] 0.029 | [15] 0.045 | [16] 0.001

TRIP12 isoform 2 (UniProt Q14669)
UniProt Q14669, sequence (Q14669 whole entry, looked up): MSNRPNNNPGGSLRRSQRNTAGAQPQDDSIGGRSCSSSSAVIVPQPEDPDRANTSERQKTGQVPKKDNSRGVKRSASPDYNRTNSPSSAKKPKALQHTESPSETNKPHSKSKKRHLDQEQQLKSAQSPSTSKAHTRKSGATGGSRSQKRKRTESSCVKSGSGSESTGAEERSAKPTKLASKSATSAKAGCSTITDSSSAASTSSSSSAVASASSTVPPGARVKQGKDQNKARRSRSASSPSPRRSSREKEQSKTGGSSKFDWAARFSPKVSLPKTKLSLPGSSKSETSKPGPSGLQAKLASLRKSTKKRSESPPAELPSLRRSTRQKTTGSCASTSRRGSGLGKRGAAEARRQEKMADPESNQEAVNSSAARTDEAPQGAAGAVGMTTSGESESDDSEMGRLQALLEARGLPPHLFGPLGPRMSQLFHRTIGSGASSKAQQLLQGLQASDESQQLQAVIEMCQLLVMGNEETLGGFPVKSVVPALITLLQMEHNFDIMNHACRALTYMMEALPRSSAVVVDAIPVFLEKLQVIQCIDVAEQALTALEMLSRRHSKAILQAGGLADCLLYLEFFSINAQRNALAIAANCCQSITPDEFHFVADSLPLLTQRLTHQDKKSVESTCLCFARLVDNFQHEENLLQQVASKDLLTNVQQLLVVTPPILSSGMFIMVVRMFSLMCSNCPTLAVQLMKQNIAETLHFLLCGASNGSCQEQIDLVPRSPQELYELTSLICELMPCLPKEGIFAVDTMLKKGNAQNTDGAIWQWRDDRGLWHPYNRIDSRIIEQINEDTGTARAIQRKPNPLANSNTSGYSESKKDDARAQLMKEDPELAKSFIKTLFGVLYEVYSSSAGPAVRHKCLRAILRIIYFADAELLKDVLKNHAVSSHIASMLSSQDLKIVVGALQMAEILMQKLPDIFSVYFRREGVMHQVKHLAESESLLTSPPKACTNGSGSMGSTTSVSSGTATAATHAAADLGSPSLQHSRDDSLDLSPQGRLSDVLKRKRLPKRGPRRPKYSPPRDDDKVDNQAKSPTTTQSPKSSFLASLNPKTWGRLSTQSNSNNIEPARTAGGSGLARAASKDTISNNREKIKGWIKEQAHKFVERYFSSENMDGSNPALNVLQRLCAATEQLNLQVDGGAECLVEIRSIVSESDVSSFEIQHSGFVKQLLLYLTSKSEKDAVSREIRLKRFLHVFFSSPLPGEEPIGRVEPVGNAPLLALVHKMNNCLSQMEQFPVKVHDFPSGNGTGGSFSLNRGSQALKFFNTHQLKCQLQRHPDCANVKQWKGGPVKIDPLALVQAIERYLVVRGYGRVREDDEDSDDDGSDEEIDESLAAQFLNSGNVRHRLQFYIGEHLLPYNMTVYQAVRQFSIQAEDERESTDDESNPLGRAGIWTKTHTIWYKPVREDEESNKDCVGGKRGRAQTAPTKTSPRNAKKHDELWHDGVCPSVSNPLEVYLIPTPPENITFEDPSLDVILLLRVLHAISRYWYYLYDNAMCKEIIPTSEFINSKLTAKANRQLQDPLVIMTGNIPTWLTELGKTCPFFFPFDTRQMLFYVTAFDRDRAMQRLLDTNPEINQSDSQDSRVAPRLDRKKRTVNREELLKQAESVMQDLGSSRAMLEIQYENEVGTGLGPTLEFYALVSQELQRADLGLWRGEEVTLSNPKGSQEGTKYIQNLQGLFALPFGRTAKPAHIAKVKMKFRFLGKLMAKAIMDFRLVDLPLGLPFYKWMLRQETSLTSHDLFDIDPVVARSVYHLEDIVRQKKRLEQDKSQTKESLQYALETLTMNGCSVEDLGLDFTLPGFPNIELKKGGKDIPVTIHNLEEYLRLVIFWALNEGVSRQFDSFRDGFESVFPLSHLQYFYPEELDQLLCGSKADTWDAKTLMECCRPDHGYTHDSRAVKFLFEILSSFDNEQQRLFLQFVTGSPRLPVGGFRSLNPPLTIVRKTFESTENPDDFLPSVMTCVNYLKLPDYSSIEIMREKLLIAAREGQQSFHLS
inactive: erlotinib 0.034 | [1] 0.013 | [2] -0.014 | [3] 0.004 | [4] 0.024 | [5] -0.027 | [6] -0.02 | [7] 0.019 | [8] -0.021 | IRAK-1-4 Inhibitor I -0.032 | ibrutinib 0 | [9] -0.031 | ralimetinib 0.109 | [10] 0.044 | [11] -0.028 | [12] -0.004 | [13] 0.066 | [14] 0.058 | [15] -0.012 | [16] 0.031

TTL (UniProt Q8NG68)
inactive: erlotinib 0.056 | [1] 0.01 | [2] 0 | [3] 0.019 | [4] -0.001 | [5] -0.027 | [6] 0.097 | [7] 0.006 | [8] -0.074 | IRAK-1-4 Inhibitor I 0.019 | ibrutinib 0.014 | [9] 0.101 | ralimetinib -0.029 | [10] 0.037 | [11] 0.018 | [12] 0.016 | [13] -0.065 | [14] 0.063 | [15] 0.063 | [16] -0.074

TRMT12 (UniProt Q53H54)
UniProt Q53H54, sequence (Q53H54 whole entry, looked up): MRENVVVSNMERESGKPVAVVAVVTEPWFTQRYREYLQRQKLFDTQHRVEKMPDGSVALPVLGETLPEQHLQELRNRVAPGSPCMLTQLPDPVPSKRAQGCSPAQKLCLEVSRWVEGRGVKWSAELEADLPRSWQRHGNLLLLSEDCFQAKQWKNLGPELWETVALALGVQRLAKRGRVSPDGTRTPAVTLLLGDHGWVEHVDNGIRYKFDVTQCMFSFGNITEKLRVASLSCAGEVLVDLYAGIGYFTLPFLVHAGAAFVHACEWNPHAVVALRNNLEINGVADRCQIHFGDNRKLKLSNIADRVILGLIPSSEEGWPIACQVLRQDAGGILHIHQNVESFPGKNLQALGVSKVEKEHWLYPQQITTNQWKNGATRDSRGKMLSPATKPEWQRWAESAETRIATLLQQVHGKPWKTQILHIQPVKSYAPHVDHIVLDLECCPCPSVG
inactive: erlotinib 0.065 | [1] 0.01 | [2] 0.018 | [3] 0.058 | [4] -0.044 | [5] 0.106 | [6] -0.047 | [7] -0.064 | [8] 0.07 | IRAK-1-4 Inhibitor I -0.03 | ibrutinib -0.083 | [9] -0.009 | ralimetinib 0.094 | [10] 0.063 | [11] -0.018 | [12] -0.081 | [13] -0.048 | [14] 0.036 | [15] 0.033 | [16] -0.031

TMEM97 (UniProt Q5BJF2)
UniProt Q5BJF2, sequence (Q5BJF2 whole entry, looked up): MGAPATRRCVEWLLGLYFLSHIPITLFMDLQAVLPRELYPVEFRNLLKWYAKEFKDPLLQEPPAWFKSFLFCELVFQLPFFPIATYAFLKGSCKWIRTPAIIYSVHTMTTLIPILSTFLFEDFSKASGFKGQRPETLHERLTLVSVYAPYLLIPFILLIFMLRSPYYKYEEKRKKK
inactive: erlotinib 0.01 | [1] 0.043 | [2] 0.036 | [3] 0.007 | [4] 0.019 | [5] 0 | [6] 0.002 | [7] -0.033 | [8] 0.018 | IRAK-1-4 Inhibitor I 0.091 | ibrutinib 0.01 | [9] 0.012 | ralimetinib 0.004 | [10] -0.056 | [11] -0.034 | [12] -0.025 | [13] -0.032 | [14] 0.003 | [15] 0.042 | [16] -0.017

TMEM263 (UniProt Q8WUH6)
inactive: erlotinib -0.114 | [1] -0.104 | [2] 0.273 | [3] -0.119 | [4] -0.022 | [5] -0.05 | [6] -0.012 | [7] -0.006 | [8] 0.095 | IRAK-1-4 Inhibitor I 0.026 | ibrutinib -0.04 | [9] -0.003 | ralimetinib -0.037 | [10] -0.174 | [11] -0.002 | [12] 0.349 | [13] 0.049 | [14] -0.058 | [15] 0.004 | [16] -0.079

TPM1 (UniProt H7BYY1)
inactive: erlotinib -0.034 | [1] -0.004 | [2] -0.057 | [3] 0.026 | [4] -0.008 | [5] 0.091 | [6] -0.041 | [7] 0.012 | [8] -0.02 | IRAK-1-4 Inhibitor I -0.071 | ibrutinib -0.002 | [9] -0.018 | ralimetinib -0.035 | [10] 0.068 | [11] 0.037 | [12] -0.027 | [13] 0.023 | [14] -0.045 | [15] 0.039 | [16] -0.034

UBP1 (UniProt Q9NZI7)
inactive: erlotinib 0.018 | [1] -0.109 | [2] -0.095 | [3] 0.048 | [4] 0.016 | [5] 0.01 | [6] 0.032 | [7] -0.034 | [8] -0.017 | IRAK-1-4 Inhibitor I 0.029 | ibrutinib -0.006 | [9] 0.056 | ralimetinib 0.024 | [10] -0.004 | [11] 0.048 | [12] -0.028 | [13] 0.047 | [14] 0.03 | [15] -0.037 | [16] 0.004

UBE3B (UniProt Q7Z3V4)
UniProt Q7Z3V4, sequence (Q7Z3V4 whole entry, looked up): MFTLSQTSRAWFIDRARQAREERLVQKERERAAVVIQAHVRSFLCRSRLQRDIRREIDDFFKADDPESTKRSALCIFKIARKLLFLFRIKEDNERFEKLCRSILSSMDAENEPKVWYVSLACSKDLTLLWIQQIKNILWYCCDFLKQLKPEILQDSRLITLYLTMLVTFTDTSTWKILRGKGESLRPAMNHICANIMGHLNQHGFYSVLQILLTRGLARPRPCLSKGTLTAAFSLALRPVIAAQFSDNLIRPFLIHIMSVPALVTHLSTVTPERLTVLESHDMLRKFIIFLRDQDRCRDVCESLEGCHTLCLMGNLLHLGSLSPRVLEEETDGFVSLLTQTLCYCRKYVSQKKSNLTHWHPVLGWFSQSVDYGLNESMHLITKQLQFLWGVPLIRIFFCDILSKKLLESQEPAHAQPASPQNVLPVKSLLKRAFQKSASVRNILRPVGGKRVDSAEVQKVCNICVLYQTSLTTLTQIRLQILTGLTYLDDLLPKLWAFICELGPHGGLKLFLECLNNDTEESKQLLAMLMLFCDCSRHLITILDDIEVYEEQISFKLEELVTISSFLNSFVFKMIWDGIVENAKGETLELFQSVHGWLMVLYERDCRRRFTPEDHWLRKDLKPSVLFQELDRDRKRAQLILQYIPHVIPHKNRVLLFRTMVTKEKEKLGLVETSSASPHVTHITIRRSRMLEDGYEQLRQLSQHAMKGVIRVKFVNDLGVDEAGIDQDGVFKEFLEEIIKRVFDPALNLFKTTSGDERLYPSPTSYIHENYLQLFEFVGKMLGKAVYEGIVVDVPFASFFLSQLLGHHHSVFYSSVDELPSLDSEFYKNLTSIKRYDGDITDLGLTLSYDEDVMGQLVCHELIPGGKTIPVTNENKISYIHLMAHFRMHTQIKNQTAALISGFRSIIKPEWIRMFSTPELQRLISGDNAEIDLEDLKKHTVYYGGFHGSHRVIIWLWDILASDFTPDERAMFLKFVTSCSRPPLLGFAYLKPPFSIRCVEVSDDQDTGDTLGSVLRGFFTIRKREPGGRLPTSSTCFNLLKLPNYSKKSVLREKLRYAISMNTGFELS
inactive: erlotinib -0.14 | [1] -0.218 | [2] -0.3 | [3] 0.056 | [4] 0.142 | [5] 0.011 | [6] -0.022 | [7] -0.04 | [8] -0.12 | IRAK-1-4 Inhibitor I 0.019 | ibrutinib 0.041 | [9] 0.019 | ralimetinib 0.02 | [10] -0.074 | [11] -0.112 | [12] 0.068 | [13] 0 | [14] -0.004 | [15] -0.022 | [16] 0.023

UBE3C (UniProt Q15386)
inactive: erlotinib 0.035 | [1] -0.061 | [2] -0.067 | [3] 0.011 | [4] -0.036 | [5] -0.01 | [6] -0.022 | [7] 0.027 | [8] 0.049 | IRAK-1-4 Inhibitor I 0 | ibrutinib -0.011 | [9] 0.024 | ralimetinib 0.012 | [10] -0.028 | [11] -0.011 | [12] 0.005 | [13] 0.04 | [14] -0.021 | [15] 0.021 | [16] 0.01

TMPO (UniProt P42166)
inactive: erlotinib 0.026 | [1] -0.038 | [2] 0.012 | [3] -0.097 | [4] -0.03 | [5] -0.024 | [6] -0.026 | [7] -0.004 | [8] 0.005 | IRAK-1-4 Inhibitor I 0.008 | ibrutinib -0.025 | [9] -0.018 | ralimetinib -0.087 | [10] -0.004 | [11] 0.018 | [12] 0.011 | [13] 0 | [14] 0.024 | [15] 0.047 | [16] -0.026

TBL3 (UniProt Q12788)
UniProt Q12788, sequence (Q12788 whole entry, looked up): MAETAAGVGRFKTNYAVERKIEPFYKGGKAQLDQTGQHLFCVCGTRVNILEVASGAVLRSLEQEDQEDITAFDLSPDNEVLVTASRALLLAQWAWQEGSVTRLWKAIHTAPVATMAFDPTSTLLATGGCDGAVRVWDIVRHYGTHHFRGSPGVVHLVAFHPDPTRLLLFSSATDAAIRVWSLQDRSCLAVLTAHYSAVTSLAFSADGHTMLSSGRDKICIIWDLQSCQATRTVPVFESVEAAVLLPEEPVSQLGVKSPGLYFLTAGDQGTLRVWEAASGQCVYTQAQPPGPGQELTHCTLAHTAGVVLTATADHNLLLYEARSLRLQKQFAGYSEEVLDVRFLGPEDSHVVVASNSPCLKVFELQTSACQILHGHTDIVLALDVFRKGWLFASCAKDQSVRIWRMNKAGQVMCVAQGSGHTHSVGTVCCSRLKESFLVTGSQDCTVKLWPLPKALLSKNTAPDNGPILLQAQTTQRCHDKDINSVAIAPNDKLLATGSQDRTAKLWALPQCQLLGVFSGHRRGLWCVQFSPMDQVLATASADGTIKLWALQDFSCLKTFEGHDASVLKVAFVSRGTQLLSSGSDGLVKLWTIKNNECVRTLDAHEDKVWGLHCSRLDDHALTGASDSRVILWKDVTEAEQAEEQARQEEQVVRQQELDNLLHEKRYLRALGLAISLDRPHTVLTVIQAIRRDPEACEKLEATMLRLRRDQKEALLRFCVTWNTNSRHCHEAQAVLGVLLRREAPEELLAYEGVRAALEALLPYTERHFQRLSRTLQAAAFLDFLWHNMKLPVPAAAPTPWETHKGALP
inactive: erlotinib 0.082 | [1] -0.001 | [2] -0.071 | [3] 0.037 | [4] 0.012 | [5] 0.017 | [6] 0.043 | [7] 0.074 | [8] -0.016 | IRAK-1-4 Inhibitor I 0.01 | ibrutinib -0.006 | [9] -0.016 | ralimetinib 0.027 | [10] 0.001 | [11] 0.026 | [12] 0.013 | [13] -0.017 | [14] 0.027 | [15] 0.046 | [16] 0.008

TRNAU1AP (UniProt Q9NX07)
inactive: erlotinib 0.019 | [1] 0.083 | [2] -0.037 | [3] 0.114 | [4] 0.038 | [5] -0.028 | [6] -0.31 | [7] -0.071 | [8] 0.015 | IRAK-1-4 Inhibitor I -0.005 | ibrutinib -0.013 | [9] -0.212 | ralimetinib 0.07 | [10] -0.045 | [11] 0.039 | [12] -0.008 | [13] 0.02 | [14] -0.035 | [15] 0.034 | [16] 0.021

TUBB2A (UniProt Q13885)
inactive: erlotinib 0.008 | [1] 0.04 | [2] 0.004 | [3] -0.021 | [4] -0.028 | [5] -0.008 | [6] -0.03 | [7] 0.014 | [8] 0.026 | IRAK-1-4 Inhibitor I 0.019 | ibrutinib 0.005 | [9] 0.014 | ralimetinib 0.032 | [10] -0.005 | [11] 0.027 | [12] 0.02 | [13] 0.001 | [14] -0.011 | [15] 0.032 | [16] 0.001

UCHL5 isoform 3 (UniProt Q9Y5K5)
inactive: erlotinib -0.015 | [1] -0.012 | [2] 0.015 | [3] -0.018 | [4] 0.01 | [5] -0.005 | [6] 0.001 | [7] 0 | [8] -0.014 | IRAK-1-4 Inhibitor I -0.018 | ibrutinib 0 | [9] -0.001 | ralimetinib 0.01 | [10] -0.008 | [11] 0.015 | [12] 0.014 | [13] 0.011 | [14] -0.029 | [15] 0.004 | [16] 0.012
